Results from the supplement of paper PMC11732987, “Enantioselective OTUD7B fragment discovery through chemoproteomics screening and high-throughput optimisation” (Communications Chemistry, 2025).

How the values were obtained:
Assay in all cases: log2 ratio of Biotin-Ahx-Ub-VS probe labelling (fragment/DMSO); higher = less target engagement (more negative = stronger competition), active = hit call of the paper (q ≤ 0.05, log2 ratio ≤ -1)
Details in all cases: compound concentration: 200 uM; treatment time: 3 h
ALG13 = biological target: T1, ALG13 (UniProt Q9NP73)
T1 sequence (whole entry): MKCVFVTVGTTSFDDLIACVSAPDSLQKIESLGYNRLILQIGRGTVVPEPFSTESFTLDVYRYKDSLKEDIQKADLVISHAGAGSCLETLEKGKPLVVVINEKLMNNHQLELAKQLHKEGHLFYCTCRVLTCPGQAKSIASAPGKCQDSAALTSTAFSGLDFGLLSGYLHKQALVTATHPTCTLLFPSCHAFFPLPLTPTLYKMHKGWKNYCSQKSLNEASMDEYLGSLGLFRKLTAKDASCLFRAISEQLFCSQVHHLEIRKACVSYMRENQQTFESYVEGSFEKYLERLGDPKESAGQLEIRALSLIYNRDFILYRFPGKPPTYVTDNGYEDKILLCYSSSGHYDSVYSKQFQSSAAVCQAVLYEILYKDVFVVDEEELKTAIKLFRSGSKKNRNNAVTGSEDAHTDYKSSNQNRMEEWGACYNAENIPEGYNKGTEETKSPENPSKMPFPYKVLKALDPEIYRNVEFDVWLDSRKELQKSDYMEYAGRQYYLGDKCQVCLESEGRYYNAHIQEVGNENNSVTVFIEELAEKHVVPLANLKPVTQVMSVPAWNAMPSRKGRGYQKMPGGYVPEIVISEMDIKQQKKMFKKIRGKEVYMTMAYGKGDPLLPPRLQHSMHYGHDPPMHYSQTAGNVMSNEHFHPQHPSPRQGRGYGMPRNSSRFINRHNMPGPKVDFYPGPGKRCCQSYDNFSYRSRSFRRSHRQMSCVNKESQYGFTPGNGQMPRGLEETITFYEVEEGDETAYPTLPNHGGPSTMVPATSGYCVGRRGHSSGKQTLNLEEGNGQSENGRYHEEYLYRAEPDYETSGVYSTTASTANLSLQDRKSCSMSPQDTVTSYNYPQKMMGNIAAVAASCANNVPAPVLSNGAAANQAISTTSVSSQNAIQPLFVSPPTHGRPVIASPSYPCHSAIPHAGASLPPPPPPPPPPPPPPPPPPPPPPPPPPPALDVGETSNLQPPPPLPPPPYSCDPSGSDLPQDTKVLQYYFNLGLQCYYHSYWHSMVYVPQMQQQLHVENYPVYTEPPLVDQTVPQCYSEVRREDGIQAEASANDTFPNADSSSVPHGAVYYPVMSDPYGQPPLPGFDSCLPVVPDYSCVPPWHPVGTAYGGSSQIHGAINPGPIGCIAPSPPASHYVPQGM
How it was run: (§1)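 Average log2 ratios of fragment over vehicle were obtained by unpaired t-test from global-median-normalised Spectronaut label-free quantities. Proteins with ≥2 unique peptides were included. HEK293T lysate (495 µg per sample) was treated in triplicate with fragment at 200 µM or vehicle for 3 h, then with Biotin-Ahx-Ub-VS at 0.5 µM final for 1 h, and labelled DUBs were NeutrAvidin-enriched and run by diaPASEF LC-MS/MS.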

ATXN3 = ATXN3 (UniProt P54252)
ATXN3, sequence (P54252 whole entry): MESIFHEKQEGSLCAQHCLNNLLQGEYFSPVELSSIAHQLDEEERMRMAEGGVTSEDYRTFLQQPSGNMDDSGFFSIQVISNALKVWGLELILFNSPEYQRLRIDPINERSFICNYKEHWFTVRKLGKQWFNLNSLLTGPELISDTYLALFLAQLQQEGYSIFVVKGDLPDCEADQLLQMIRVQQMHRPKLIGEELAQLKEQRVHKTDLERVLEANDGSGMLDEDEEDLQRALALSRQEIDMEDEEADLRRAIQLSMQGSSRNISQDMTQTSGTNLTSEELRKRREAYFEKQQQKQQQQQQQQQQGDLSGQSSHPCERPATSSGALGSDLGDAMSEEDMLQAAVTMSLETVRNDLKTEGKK
How it was run: as §1

BAP1 = biological target: T2, BAP1 (UniProt Q92560)
T2 sequence (whole entry): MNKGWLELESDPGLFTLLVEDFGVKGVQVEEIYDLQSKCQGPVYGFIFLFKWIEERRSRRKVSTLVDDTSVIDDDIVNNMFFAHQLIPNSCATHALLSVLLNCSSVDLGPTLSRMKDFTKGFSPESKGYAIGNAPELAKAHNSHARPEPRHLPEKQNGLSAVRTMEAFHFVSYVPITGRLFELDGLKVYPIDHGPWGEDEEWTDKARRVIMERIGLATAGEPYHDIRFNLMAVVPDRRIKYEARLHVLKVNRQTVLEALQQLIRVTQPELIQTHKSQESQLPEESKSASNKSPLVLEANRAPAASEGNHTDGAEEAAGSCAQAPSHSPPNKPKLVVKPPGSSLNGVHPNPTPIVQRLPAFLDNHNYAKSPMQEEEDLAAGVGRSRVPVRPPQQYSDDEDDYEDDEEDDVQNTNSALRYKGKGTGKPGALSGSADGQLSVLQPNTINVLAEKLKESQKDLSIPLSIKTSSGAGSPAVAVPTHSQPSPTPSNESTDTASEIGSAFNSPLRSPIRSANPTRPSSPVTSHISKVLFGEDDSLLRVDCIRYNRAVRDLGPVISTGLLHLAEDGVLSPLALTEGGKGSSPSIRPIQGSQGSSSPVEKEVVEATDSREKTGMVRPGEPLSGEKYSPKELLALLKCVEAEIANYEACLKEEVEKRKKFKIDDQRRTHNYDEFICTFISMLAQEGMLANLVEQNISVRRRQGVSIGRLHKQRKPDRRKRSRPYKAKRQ
How it was run: as §1

EIF3F = EIF3F (UniProt O00303)
EIF3F, sequence (O00303 whole entry): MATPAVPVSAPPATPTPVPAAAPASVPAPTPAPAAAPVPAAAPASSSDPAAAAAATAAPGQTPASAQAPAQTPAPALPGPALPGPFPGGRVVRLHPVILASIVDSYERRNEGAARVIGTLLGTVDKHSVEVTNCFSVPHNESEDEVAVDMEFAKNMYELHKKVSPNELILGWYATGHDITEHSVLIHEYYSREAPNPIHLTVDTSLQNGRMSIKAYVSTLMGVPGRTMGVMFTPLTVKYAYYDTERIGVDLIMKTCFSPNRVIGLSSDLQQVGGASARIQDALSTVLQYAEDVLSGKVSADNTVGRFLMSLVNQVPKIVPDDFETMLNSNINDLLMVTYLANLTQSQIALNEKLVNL
How it was run: as §1

EIF3H = EIF3H (UniProt O15372)
EIF3H, sequence (O15372 whole entry): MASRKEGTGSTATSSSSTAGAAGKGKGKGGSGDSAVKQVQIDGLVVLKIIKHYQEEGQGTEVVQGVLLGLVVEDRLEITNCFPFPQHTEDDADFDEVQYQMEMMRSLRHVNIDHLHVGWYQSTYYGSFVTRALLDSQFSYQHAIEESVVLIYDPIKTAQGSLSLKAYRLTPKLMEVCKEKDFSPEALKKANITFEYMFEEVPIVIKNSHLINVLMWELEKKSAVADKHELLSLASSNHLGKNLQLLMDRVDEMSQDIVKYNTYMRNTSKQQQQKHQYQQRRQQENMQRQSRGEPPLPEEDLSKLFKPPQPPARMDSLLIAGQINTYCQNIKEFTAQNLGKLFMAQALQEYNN
How it was run: as §1

FAM105A = biological target: T3, FAM105A (UniProt Q9NUU6)
T3 sequence (whole entry): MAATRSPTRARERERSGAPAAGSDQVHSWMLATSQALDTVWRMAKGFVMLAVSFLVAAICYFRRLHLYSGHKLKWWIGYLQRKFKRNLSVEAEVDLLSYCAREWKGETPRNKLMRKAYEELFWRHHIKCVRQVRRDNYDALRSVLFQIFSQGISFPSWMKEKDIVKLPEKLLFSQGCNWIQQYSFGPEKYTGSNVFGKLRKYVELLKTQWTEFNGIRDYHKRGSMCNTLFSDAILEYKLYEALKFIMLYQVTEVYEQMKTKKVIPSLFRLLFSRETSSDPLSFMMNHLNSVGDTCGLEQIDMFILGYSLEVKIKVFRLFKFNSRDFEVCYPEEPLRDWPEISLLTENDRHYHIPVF
How it was run: as §1

OTUB1 = OTUB1 (UniProt Q96FW1)
OTUB1, sequence (Q96FW1 whole entry): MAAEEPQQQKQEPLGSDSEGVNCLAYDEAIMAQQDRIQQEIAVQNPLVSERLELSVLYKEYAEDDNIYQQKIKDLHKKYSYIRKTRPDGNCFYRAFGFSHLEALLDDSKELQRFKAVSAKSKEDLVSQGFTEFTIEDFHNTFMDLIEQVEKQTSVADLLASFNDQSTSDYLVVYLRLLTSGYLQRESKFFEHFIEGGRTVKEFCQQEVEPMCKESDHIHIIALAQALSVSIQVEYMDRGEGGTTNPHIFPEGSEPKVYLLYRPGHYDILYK
How it was run: as §1

OTUD4 = biological target: T4, OTUD4 (UniProt Q01804)
T4 sequence (whole entry): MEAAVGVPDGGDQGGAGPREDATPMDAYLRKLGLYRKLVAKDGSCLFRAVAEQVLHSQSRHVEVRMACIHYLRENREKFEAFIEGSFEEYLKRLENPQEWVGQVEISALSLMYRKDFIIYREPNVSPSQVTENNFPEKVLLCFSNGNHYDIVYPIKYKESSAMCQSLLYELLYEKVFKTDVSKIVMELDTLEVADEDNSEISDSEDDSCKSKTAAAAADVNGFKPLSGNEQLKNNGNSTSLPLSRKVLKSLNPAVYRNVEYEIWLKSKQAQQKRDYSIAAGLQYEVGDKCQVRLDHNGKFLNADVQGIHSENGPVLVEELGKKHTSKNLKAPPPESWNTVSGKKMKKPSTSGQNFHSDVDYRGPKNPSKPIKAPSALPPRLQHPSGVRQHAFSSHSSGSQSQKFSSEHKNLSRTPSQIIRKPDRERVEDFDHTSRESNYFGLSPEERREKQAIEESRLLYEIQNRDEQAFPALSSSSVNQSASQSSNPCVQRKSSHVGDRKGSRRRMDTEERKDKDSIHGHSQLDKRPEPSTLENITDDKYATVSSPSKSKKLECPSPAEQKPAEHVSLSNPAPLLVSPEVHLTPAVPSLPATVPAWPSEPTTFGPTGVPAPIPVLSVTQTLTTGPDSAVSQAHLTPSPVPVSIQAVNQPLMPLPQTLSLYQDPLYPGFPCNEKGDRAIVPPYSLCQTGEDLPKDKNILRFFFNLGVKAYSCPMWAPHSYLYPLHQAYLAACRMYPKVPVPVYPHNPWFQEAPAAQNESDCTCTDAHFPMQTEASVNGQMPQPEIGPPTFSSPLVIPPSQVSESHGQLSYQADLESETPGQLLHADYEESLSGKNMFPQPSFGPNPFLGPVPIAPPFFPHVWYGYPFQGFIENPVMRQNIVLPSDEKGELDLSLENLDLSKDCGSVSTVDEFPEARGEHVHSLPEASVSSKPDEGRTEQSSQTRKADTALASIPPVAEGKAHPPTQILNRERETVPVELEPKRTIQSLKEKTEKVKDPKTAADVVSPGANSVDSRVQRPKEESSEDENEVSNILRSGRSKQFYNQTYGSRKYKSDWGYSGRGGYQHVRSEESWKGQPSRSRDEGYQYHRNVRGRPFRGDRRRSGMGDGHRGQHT
How it was run: as §1

OTUD5 = biological target: T5, OTUD5 (UniProt Q96G74)
T5 sequence (whole entry): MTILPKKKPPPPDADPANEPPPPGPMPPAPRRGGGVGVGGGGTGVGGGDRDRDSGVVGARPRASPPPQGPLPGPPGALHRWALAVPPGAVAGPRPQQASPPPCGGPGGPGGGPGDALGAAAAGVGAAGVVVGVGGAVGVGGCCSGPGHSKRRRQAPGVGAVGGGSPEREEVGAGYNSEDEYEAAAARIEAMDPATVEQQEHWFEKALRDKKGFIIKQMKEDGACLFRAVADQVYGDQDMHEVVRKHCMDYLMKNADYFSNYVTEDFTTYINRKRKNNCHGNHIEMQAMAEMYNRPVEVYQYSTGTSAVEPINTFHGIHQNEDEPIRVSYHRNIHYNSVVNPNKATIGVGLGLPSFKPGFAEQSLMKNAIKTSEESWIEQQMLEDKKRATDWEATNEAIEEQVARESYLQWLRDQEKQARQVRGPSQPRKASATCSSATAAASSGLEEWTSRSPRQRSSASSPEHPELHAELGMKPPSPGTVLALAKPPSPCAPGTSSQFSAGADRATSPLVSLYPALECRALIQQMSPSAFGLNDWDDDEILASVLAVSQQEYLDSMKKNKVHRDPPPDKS
How it was run: as §1

Measured: log2 ratio of Biotin-Ahx-Ub-VS probe labelling

CN1c2ccccc2C(NC(=O)CCl)CS1(=O)=O (stereo unspecified)
inactive: ALG13 -0.325 | ATXN3 -0.142 | EIF3F -0.327 | EIF3H 0.0135 | FAM105A 0.147 | OTUB1 -0.0194 | OTUD5 -0.14
active: BAP1 -2.33 | OTUD4 -1.65

Cc1ccccc1C1(CNC(=O)CCl)CCOCC1
inactive: ALG13 0.22 | ATXN3 -0.273 | EIF3F 0.0678 | EIF3H 0.00175 | FAM105A 0.0441 | OTUB1 -0.0623 | OTUD4 -0.322 | OTUD5 -0.157
active: BAP1 -1.23

Cc1ccc(CC(NC(=O)CCl)c2ccccn2)cc1.Cl (stereo unspecified)
inactive: ALG13 -0.831 | ATXN3 0.249 | BAP1 -0.525 | EIF3F -0.0559 | EIF3H 0.165 | FAM105A -0.348 | OTUB1 -0.0206 | OTUD4 0.0988 | OTUD5 -0.157

O=C(CCl)N1CCOC(c2cccc(F)c2)C1 (stereo unspecified)
active: ATXN3 -2.59 | BAP1 -1.09
inactive: ALG13 -0.261 | EIF3F -0.0524 | EIF3H 0.265 | FAM105A -0.167 | OTUB1 -0.175 | OTUD4 -0.803 | OTUD5 -0.491
